# ± gives the standard deviation.
# Tests used:
# [1] = tested on: MILI (PIWIL2) piRISC loaded with L1MC piRNA (26 nt); test: pre-steady-state target cleavage rate (min^-1); guide: L1MC piRNA 5'p-UAACUAAAUACUAUGCAAGCUGUAGG; higher = faster piRNA-guided slicing of the target;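 further: 1 nM active piRISC with 0.1 nM target library at 33 °C single turnover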
# In short: (§1)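 Reactions were run for 0–8 or 0–960 min at 33 °C in HEPES–potassium acetate buffer, combining 1 nM active affinity-purified piRISC with one synthetic guide, […] transcribed, DNA-blocked target RNA library and, in some cases, 500 nM GTSF1 partner protein. Sequencing of uncleaved targets followed, with normalisation to depth and to weakly complementary targets. Three trials were pooled, k3 was capped at 0.0001 min^-1, and the pre-steady-state cleavage rate was taken from a burst-and-steady-state fit.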
# [2] = tested on: EfPiwi piRISC loaded with L1MC piRNA (26 nt); test: pre-steady-state target cleavage rate (min^-1); auxiliary factor: 500 nM Ephydatia muelleri Gtsf1; guide: L1MC piRNA 5'p-UAACUAAAUACUAUGCAAGCUGUAGG; MIWI and MILI are mouse PIWI proteins and EfPiwi is from a freshwater sponge; tags in brackets are library labels; higher = faster piRNA-guided slicing of the target
# In short: as §1
# [3] = auxiliary factor: 500 nM mouse GTSF1
# [4] = auxiliary factor: none (no GTSF1)
Sequence,"pre-steady-state target cleavage rate [1, 3]","pre-steady-state target cleavage rate [1, 4]",pre-steady-state target cleavage rate [2]
UCCUGGAUCAGCUUGGCAUAGUAUUUAGUUA,0.3 ± 0.061,0.00341 ± 0.0025,0.0127 ± 0.0034
UCCUGGUUCAGGUUGCAUAGUAUUUAGUUA,0.21 ± 0.023,0.0182 ± 0.005,0.0166 ± 0.0047
UCCUGGUACAGCUUGCUUAGUUUUUAGUUA,0.0347 ± 0.011,0.00709 ± 0.0023,0.00346 ± 0.003
UCCUGGAUGUGCUUGCAUAGUACUUUAGUUA,0.0231 ± 0.0092,0.00627 ± 0.0028,0.0126 ± 0.0061
UCCUGGAUCGGCUUGCAUAGUAUUUAGUUA,0.261 ± 0.016,0.0131 ± 0.0022,0.0523 ± 0.0092
UCCUGGAUCAGCUCUGCAUAGUAUUUAGUUA,0.246 ± 0.024,0.00786 ± 0.0034,0.101 ± 0.023
UCCUGGUACUGCUUGCUUAGUAUUUAGUUA,0.197 ± 0.015,0.0115 ± 0.0025,0.00909 ± 0.0033
UCCUGGUUCAGCUUGCAUUGUAUUUAGUUA,0.191 ± 0.023,0.0105 ± 0.0029,0.0223 ± 0.007
UCCUCCUACAGGUUGCAUAGUUUUUAGUUA,0.0349 ± 0.0064,0.00478 ± 0.0018,0.00915 ± 0.0022
UCCUCCUACAGCUUGCAUAGUAUUAUAGUUA,0.258 ± 0.019,0.00434 ± 0.0022,0.00777 ± 0.0033
UCCUGGAACAGCUUGCAUAGUGUUUAGUUA,0.146 ± 0.018,0.00335 ± 0.0028,0.0084 ± 0.0024
UCCUCCUACAGCUAGCAUUGUAUUUAGUUA,0.184 ± 0.013,0.00496 ± 0.0019,0.0127 ± 0.0042
UCCUCCUACAGCUAGCUUAGUAUUUAGUUA,0.206 ± 0.017,0.00491 ± 0.0019,0.00997 ± 0.0038
UCCUGCUACAUCUUGCAUAGUAUUUAGUUA,0.239 ± 0.02,0.0095 ± 0.0022,0.0423 ± 0.014
UCCUGGAUGAACUUGCAUAGUAUUUAGUUA,0.128 ± 0.013,0.00751 ± 0.0026,0.0179 ± 0.0064
UCCUGGAACUGGUUGCAUAGUAUUUAGUUA,0.202 ± 0.018,0.0046 ± 0.0029,0.02 ± 0.0073
UCCUGGAACCAGCUUGCAUAGUAUUUAGUUA,0.365 ± 0.032,0.00736 ± 0.0021,0.0336 ± 0.0098
UCCUGGAUGUCCUGGCAUAGUAUUUAGUUA,0.066 ± 0.013,0.00414 ± 0.0026,0.0055 ± 0.0047
UCCUCCUACAGCUUGCAUAGUAUUUAGUCA,0.303 ± 0.025,0.00856 ± 0.0028,0.00693 ± 0.003
UCCUGGAUGAGAUUGCAUAGUAUUUAGUUA,0.153 ± 0.014,0.011 ± 0.0024,0.00463 ± 0.0025

# Source: the supplement of paper PMC10338343
